# KCNQ2 block: KCNQ2 (rat) channel inhibition | O88943 | CHO-K1 KCNQ2, FluxOR thallium flux, 20 min; active compounds read low | B-score at 10 µM | 310,000 compounds, 1.1% hits | AID 2156;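 active = fluorescence ratio B-score at most minus 3 library SDs, with starting brightness B-score within 2 library SDs, cut at about -5.5 in these data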
# Target sequence (O88943 whole entry, looked up): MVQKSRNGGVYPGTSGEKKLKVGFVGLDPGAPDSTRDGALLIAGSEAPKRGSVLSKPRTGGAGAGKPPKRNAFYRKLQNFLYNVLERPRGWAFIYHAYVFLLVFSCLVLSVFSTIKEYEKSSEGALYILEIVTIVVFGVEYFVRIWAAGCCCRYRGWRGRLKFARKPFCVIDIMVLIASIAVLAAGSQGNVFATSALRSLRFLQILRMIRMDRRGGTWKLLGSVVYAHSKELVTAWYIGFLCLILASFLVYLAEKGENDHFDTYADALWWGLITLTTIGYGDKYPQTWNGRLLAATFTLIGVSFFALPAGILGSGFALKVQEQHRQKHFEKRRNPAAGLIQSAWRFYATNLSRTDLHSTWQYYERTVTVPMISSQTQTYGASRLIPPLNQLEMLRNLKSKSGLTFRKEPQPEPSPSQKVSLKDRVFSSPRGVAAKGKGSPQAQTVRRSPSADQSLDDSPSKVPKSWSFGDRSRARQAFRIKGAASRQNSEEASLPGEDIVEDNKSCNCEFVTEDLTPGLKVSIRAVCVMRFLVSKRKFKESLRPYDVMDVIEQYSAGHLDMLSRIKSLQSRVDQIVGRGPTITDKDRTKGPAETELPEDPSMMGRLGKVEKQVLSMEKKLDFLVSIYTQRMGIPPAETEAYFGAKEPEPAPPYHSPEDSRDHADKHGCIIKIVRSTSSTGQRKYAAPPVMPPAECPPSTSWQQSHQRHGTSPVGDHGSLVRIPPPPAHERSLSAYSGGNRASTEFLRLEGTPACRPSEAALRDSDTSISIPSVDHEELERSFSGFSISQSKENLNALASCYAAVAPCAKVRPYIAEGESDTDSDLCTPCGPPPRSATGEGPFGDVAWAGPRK
# KCNQ2 pot: potentiators of rat KCNQ2 potassium channel. B-score at 10 µM. O88943. CHO-K1 KCNQ2, FluxOR thallium flux fluorescence; active compounds read high. 310,000 compounds, 0.54% hits;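 active = fluorescence ratio B-score at least 3 SD of library B-scores, with initial fluorescence B-score within 3 of them, cut at about 5.3 in these data; same plate scores as AID 2156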;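 note: B-score of peak minus minimum over baseline fluorescence ratio after K+ and Tl+ stimulus; positive B-score means potentiation of KCNQ2 with more thallium influx and brighter signal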
# KCNQ2 block conf: confirmation of rat KCNQ2 potassium channel inhibitors; shares compounds with KCNQ2 block; KCNQ2-expressing cells, thallium flux, inhibition; active compounds read low; activity change, negative = inhibition, % at 10 µM; 1,000 compounds, 57% hits; AID 493025
# KCNQ1 spec: KCNQ2 inhibitor that also affects human KCNQ1 channel. shares compounds with KCNQ2 block. KCNQ1-expressing cells, FluxOR thallium flux fluorescence; active compounds read low. activity change, negative = inhibition, % at 10 µM. 1,000 compounds, 15% hits;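 active = activity change at least 3 SD of negative controls below their mean in both duplicate wells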;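 note: CHO cells stably transfected with KCNQ1 and depolarized by potassium stimulus; peak minus minimum fluorescence over baseline after thallium addition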
# CHO Tl ctr: KCNQ2 inhibitor counter-screen hit in parental CHO cells. shares compounds with KCNQ2 block. thallium flux counter-screen; active compounds read low. activity change, % at 10 µM. 1,000 compounds, 14% hits
# KCNQ2 inh confirm: blocks rat KCNQ2 current in automated patch clamp. KCNQ2-expressing cells. shares compounds with KCNQ2 block. calls only at 10 µM. 550 compounds, 49% hits
# Hits are given with their value; . = inactive; / = no result shown; + = active, no number. Only some compounds are listed: those with a hit (about 1.6% of all), similar ones and a draw of the others. Unless noted, the rule behind the calls is not given here.
SMILES,KCNQ2 block,KCNQ2 pot,KCNQ2 block conf,KCNQ1 spec,CHO Tl ctr,others
COc1ccc(CCN2CCCC(CN(C)Cc3cc(OC)ccc3OC)C2)cc1 (configuration not stated),.,.,/,/,/,
CCCCC(CC)COC1(c2ccccc2)OC(=O)c2ccccc21 (configuration not stated),-9.69,.,-33.0%,.,.,KCNQ2 inh confirm=.
CCOC(=O)N1CCC(NC(=O)c2ccc3c(c2)N(C)C(=O)/C(=C/c2cccc(OC)c2)S3)CC1,.,/,/,/,/,
N#CC(c1ccc(F)cc1)c1ccc(C(=O)c2ccc(F)cc2)cc1 (configuration not stated),.,/,/,/,/,
O=C(c1cccc(Cl)c1)N1CCN(CCCc2ccccc2)CC1,.,.,/,/,/,
CS(=O)(=O)c1ccccc1C(=O)Nc1ccc(-c2nc3ccccc3[nH]2)cc1,.,.,/,/,/,
Cc1onc(-c2c(F)cccc2Cl)c1C(=O)N=C(N)N1CC(C)OC(C)C1 (configuration not stated),.,/,/,/,/,
O=S1(=O)N=C(Nc2ccc(S(=O)(=O)N3CCCCC3)cc2)c2ccccc21,.,.,/,/,/,
CCCOc1ccc2c3c(c(=O)oc2c1)CCCC3,.,.,/,/,/,
O=C(c1ccccc1)c1ccc2nc(-c3ccco3)c(-c3ccco3)nc2c1,-7.7,.,.,.,.,
O=C(NCc1ccco1)c1cccc(Nc2nc3ccc(Br)cc3[nH]2)c1,.,/,/,/,/,
C#CC(CC)(CC)NC(=O)c1nn(-c2ccccc2Cl)c(C)cc1=O,.,/,/,/,/,
CC(C)=CC(O)C/C(C)=C/COc1ccc2ccc(=O)oc2c1 (configuration not stated),.,.,/,/,/,
O=C(NCC(=O)N1CCOCC1)OCc1ccccc1,.,.,/,/,/,
CCOC(=O)c1sc(NC(=O)CSc2n[nH]c(CC(C)C)n2)nc1C,.,.,/,/,/,
COc1cc(C(=O)NCCSc2ccc(Cl)cc2)cc(OC)c1OC,.,/,/,/,/,
CC(C)(C)NC(=O)N1CCN(c2ncccc2C(F)(F)F)CC1,.,.,/,/,/,
CC(=O)Nc1ccc(S(=O)(=O)NC(C)(C#N)C2CC2)cc1 (configuration not stated),.,.,/,/,/,
CCN(CC)C(=O)C1CCCN(C(=O)c2oc3ccc(C)cc3c2C)C1 (configuration not stated),-6.97,.,.,.,.,
CCCCn1nnnc1SCC(=O)N(CC)CC,.,.,/,/,/,
COc1ccccc1NC(=S)N1CCN(c2cccc(C)c2C)CC1,.,.,/,/,/,
Cc1cc(NC(=O)c2cc(-c3cccc(OCC(C)C)c3)nc3ccccc23)no1,-11.3,.,-20.5%,.,.,KCNQ2 inh confirm=.
Cc1cc(C)nc(-n2ncc3c2CC(c2ccccc2)CC3=O)n1 (configuration not stated),.,.,/,/,/,
N#C/C(=C\c1cccnc1)C(=O)Nc1ccc(Cl)cc1,.,/,/,/,/,
CCOC(=O)C1CCN(C(=O)c2c(-c3ccccc3)noc2C)CC1,.,/,/,/,/,
SMILES,KCNQ2 block,KCNQ2 pot,KCNQ2 block conf,KCNQ1 spec,CHO Tl ctr,others
CSc1ncccc1C(=O)OCC(=O)c1ccc(S(=O)(=O)N2CCCCC2)cc1,.,.,/,/,/,
COc1cc(CNc2ccc3[nH]c(=O)[nH]c3c2)cc(Br)c1OCc1ccc(F)cc1,.,.,/,/,/,
C=C(C)c1cccc(C(C)(C)NC(=O)N(Cc2ccccc2)Cc2ccco2)c1,-8.7,.,-23%,.,.,KCNQ2 inh confirm=.
O=C(Cn1ccc(C(F)(F)F)n1)N=Nc1c(O)[nH]c2ccc(Br)cc12,-9.29,.,-27.0%,.,.,KCNQ2 inh confirm=+
O=C(COc1ccc(F)cc1Cl)Nc1ccccc1C(=O)N1CCCCC1,-8.6,.,-22%,.,.,KCNQ2 inh confirm=+
Cc1ccc(N=C2CCCN2Cc2ccccc2)c(C#N)c1,-9,.,-47%,-43%,-34%,KCNQ2 inh confirm=+
COc1ccccc1NC(=O)C(C)OC(=O)C1CCC(C(C)(C)C)CC1 (configuration not stated),-8.42,.,-31.0%,.,.,KCNQ2 inh confirm=.
Cc1ccccc1OCC(=O)Nc1ccccc1-c1ccccc1,-6.6,.,.,.,.,
CCOC(=O)c1c(C)n(-c2ccc(C)cc2)c2ccc(OCC(O)CNCCCO)cc12 (configuration not stated),-10.9,.,.,.,.,
COc1ccc(/C=C/C(=O)O)cc1S(=O)(=O)N1CCc2ccccc2C1,.,.,/,/,/,
O=[N+]([O-])c1cc([N+](=O)[O-])c2c(=Nc3ccccc3)n(-c3ccccc3)n(O)c2c1,-9.8,.,-34%,-40%,-28%,KCNQ2 inh confirm=+
Cc1ccc(NS(=O)(=O)c2cccc(C(=O)NCCCN3CCOCC3)c2)cc1,.,.,/,/,/,
COC/C=C/C1=CC2=CC(=O)C(C)(OC(=O)c3cnc4ccccc4n3)C(=O)C2=CN1Cc1ccco1 (configuration not stated),.,.,/,/,/,
CCC(=O)c1cc2c(C)cc(=O)oc2c(C)c1OC(C)=O,.,.,/,/,/,
COC(=O)CSc1nnc(CNC(=O)c2cccc(C)c2)n1-c1ccccc1OC,.,.,/,/,/,
COc1cc2cc(C(=O)N3CCC(Cc4ccccc4)CC3)[nH]c2cc1OC,.,.,/,/,/,
COC(=O)[C@@H](NC(=O)NC1CCCc2ccccc21)C(C)C (some centres not stated),-7.2,.,.,.,.,
CCOC(=O)C(NC(=O)c1ccc(Cl)cc1Cl)(Nc1ccc(C)cc1)C(F)(F)F (configuration not stated),-8.5,.,.,.,.,
O=Nc1c(O)n(Cc2ccc(Cl)cc2)c2ccccc12,.,/,/,/,/,
Cc1ccc(NC(=O)C(NC2CCCc3ccccc32)c2ccccc2)cc1Cl (configuration not stated),-8.93,.,.,.,.,
COc1cc2c(C(=O)N3CCN(c4ccccc4)CC3)c(C)oc2cc1Br,-7.42,.,-37.0%,.,.,KCNQ2 inh confirm=+
Cc1ccc(Cn2c(O)c(N=O)c3ccccc32)cc1,-6.71,.,/,/,/,
CCn1c(C)c(C)c2cc(C(=O)N3CCN(c4ccccc4)CC3)ccc21,-6.88,.,.,.,.,
COc1ccc(C(=O)NC(=S)N2CCN(c3ccccc3OC)CC2)cc1,.,.,/,/,/,
O=C1N=C(N2CCCCC2)SC1=C1CCCCC1,.,.,/,/,/,
SMILES,KCNQ2 block,KCNQ2 pot,KCNQ2 block conf,KCNQ1 spec,CHO Tl ctr,others
O=C(NC1CCS(=O)(=O)C1)/C(=C\c1ccc(F)cc1)NC(=O)c1ccccc1 (configuration not stated),.,.,/,/,/,
Cc1ccc(C)c(NC(=O)c2sc(Cl)nc2-c2ccccc2)c1,-8,.,.,.,.,
COc1ccc(CNn2c(-c3cccs3)nc3ccccc3c2=O)cc1OC,-9.2,.,-40%,.,.,KCNQ2 inh confirm=+
O=C(Nc1cccnc1)c1ccc(-c2cc(Cl)ccc2Cl)o1,.,.,/,/,/,
CCOC(=O)C1=C(CS(=O)(=O)c2ccccc2)NC(=O)NC1c1ccccc1OC (configuration not stated),.,.,/,/,/,
COCCCn1c(=O)/c(=C\c2cccc(OC)c2OC)s/c1=C(/C#N)C(=O)Nc1ccc(C(=O)O)cc1,.,/,/,/,/,
Cc1ccccc1C(=O)Nc1sc(C)c(C)c1C(=O)c1ccccc1,-9.6,.,-33%,-32%,-27%,KCNQ2 inh confirm=.
CCc1cccc(CC)c1NC(=O)c1cccc(NC(=O)c2ccccc2)c1,.,/,/,/,/,
CNc1ccccc1C(=O)OC(C)C(=O)Nc1ccc(Cl)cn1 (configuration not stated),.,.,/,/,/,
CC(O)CNCc1ccc(Cl)cc1Cl (configuration not stated),.,/,/,/,/,
CN1CCN(C(=S)NC(=O)c2ccccc2Br)CC1,.,/,/,/,/,
Cc1c(CN2CCC(n3nccc3NC(=O)C3CCOC3)CC2)[nH]c2ccccc12 (configuration not stated),.,.,/,/,/,
Oc1[nH]c2ccc(Br)cc2c1N=Nc1ccc(C(F)(F)F)cn1,.,.,/,/,/,

# Screening results (PubChem)
